# Inconclusive results are not listed. Entries that show only a call come without a potency. A number with no mark means an inactive call. The source made the active and inactive calls. Calls come from the whole dose curve; as a rule, active = well fitted cell-killing curve with a large enough effect; inconclusive = small, poorly fitted or top-dose-only effect, or effect the other way; inactive = no such curve, though single readings can be large or run the other way.
# How the values were obtained:
# [1] = Viability qHTS for spleen associated tyrosine kinase inhibitor (SYKi) naive MV4-11 cells (AID 1963823); settings: MV4-11 AML viability, CellTiter-Glo luminescence, 72 h; series mostly up to 45 µM; note: nearly all actives have a fitted effect of over 40% in size
# In short: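 qHTS, SYK inhibitor-naive MV4-11; 500 cells/well; 72 hr compound exposure, 37 C; CellTiter-Glo added, 10 min RT; luminescence read.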
# [2] = Viability qHTS for spleen associated tyrosine kinase inhibitor (SYKi) drug resistant MV4-11 cells (AID 1963824); settings: SYKi-resistant MV4-11 viability, CellTiter-Glo, 72 h; series mostly up to 45 µM; note: nearly all actives have a fitted effect of over 35% in size
# In short: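 SYK-inhibitor-resistant MV4-11 AML cells were seeded at 500 per well onto compound and cultured 72 hours (37 °C, 5% CO2). CellTiter-Glo was then added, and after 10 min at room temperature, luminescence gave viability.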
# Potency is the fitted concentration of half-maximal effect.
Structure (SMILES),Potency [1],Potency [2],viability (% of control) [1],"viability, % of control [2]"
CC(C)C(=O)O[C@@H]1[C@@H](O)[C@@H](O[C@H]2O[C@H](CO)[C@@H](O)[C@H](O)[C@H]2O)O[C@H](CO)[C@H]1O,inactive,inactive,,
C=C(NC(=O)C(=C)NC(=O)c1csc(C2=NC3c4csc(n4)C4NC(=O)c5csc(n5)C(C(C)(O)C(C)O)NC(=O)C5CSC(=N5)/C(=C/C)NC(=O)C(C(C)O)NC(=O)c5csc(n5)C3(CC2)NC(=O)C(C)NC(=O)C(=C)NC(=O)C(C)NC(=O)C(C(C)CC)NC2C=Cc3c(C(C)O)cc(nc3C2O)C(=O)OC4C)n1)C(N)=O (stereo unspecified),1.3 µM (active),0.58 µM (active),,
O=C1NC(Cc2ccc(O)cc2)C(=O)N2CCCC12 (stereo unspecified),inactive,inactive,,
C=C1C(=O)O[C@@H]2C[C@H](C)[C@@H]3CC(=O)[C@H](O)[C@@]3(C)C[C@H]12,9.2 µM (active),11.6 µM (active),,
CCOC(CN1C(=O)[C@](CC(=O)Nc2ccc(C)cc2)(NC(=O)Nc2ccc(C)cc2)c2ccccc21)OCC,18.6 µM (active),14.8 µM (active),,
C[C@]1(O)CC[C@@H]2C(C(=O)O)=CO[C@@H](O[C@@H]3O[C@H](COC(=O)/C=C/c4ccc(O)c(O)c4)[C@@H](O)[C@H](O)[C@H]3O)[C@@H]21,inactive,inactive,,
CCc1c(C)nc2c(-c3cnn(-c4cc(CO)ccn4)c3)c[nH]n2c1=O,inactive,inactive,,
C=C1CC[C@@H]2[C@](C)(CO)[C@H](O)CC[C@@]2(C)[C@@H]1C/C=C1/C(=O)OC[C@H]1O,2.63 µM (active),2.95 µM (active),,
CCOc1nc2c(N)ncnc2n1CC,inactive,inactive,,
C[C@@H]1O[C@@H](O[C@H]2[C@@H]3C=CO[C@@H](O[C@@H]4O[C@H](CO)[C@@H](O)[C@H](O)[C@H]4O)[C@@H]3[C@@]3(CO)O[C@@H]23)[C@H](OC(=O)/C=C/c2ccc(O)cc2)[C@H](O)[C@H]1O,inactive,inactive,,
C=CC(C)(O)CC/C=C(\C)C(=O)OC1CC2(C(=O)O)CCC3(C)C(=CCC4C5(C)CCC(OC6OC(COC7OCC(O)C(O)C7O)C(O)C(OC7OCC(O)C(O)C7O)C6OC6OC(CO)C(O)C(O)C6OC6OCC(O)C(O)C6O)C(C)(C)C5CCC43C)C2CC1(C)C (stereo unspecified),,,73.5% [at 9.25 µM],68% [at 9.25 µM]
C=C(C(=O)O)C1CCC(C)C2CCC(=O)OC2(C)C1 (stereo unspecified),inactive,20.6 µM (active),,
COc1cc(NC(=O)Nc2cccc(CNC(=O)O[C@H]3CCOC3)c2)ccc1-c1cnco1,1.3 µM (active),0.82 µM (active),,
Cc1ccccc1CN1C2=NCCN2C(=O)C2=C1CCN(Cc1ccccc1)C2,16.4 µM (active),9.2 µM (active),,
CCN(CC)CCOc1ccc2c(c1)C(=O)c1cc(OCCN(CC)CC)ccc1-2,13.3 µM (active),9.44 µM (active),,
OC1C=C2C3CN(Cc4cc5c(cc43)OCO5)C2CC1O (stereo unspecified),5.17 µM (active),5.17 µM (active),,
O=C(O)CC(CCc1ccccc1)OC1OC(CO)C(O)C(O)C1O (stereo unspecified),inactive,inactive,,
CC1=C2C(=O)C=C(CO[C@@H]3O[C@H](CO)[C@@H](O)[C@H](O)[C@H]3O)[C@@H]2[C@H]2OC(=O)[C@H](C)[C@@H]2CC1,inactive,inactive,,
CCCOC(c1cc2nccc(C(=O)O)c2[nH]1)c1ccccc1Cl (stereo unspecified),inactive,inactive,,
C[C@@H](CC[C@@H]1[C@@]2(C)CCCC(C)(C)C2CC[C@@]1(C)O)CC(=O)O (stereo partly specified),inactive,inactive,,
C[C@@H]1C[C@@H](O)[C@@]23CO[C@@H](O)[C@@H]2CCC[C@@H]3[C@@]12C[C@@H](c1ccoc1)OC2=O,inactive,inactive,,
Nc1ncnc2c1c(I)cn2[C@@H]1C[C@H](N)[C@@H](O)[C@H]1O,2.91 µM (active),6.51 µM (active),,
C/C=C(\C)C(=O)O[C@@H]1CC2[C@@H](CC=C3C[C@@H](O[C@H]4C[C@H](OC)[C@H](O[C@H]5C[C@H](OC)[C@H](O[C@@H]6O[C@H](C)[C@@H](O[C@H]7C[C@H](OC)[C@H](O[C@@H]8O[C@H](CO)[C@@H](O)[C@H](O)[C@H]8O)[C@@H](C)O7)[C@H](OC)[C@H]6O)[C@@H](C)O5)[C@@H](C)O4)CC[C@@]32C)[C@@]2(O)CC[C@H](C(C)=O)[C@@]12C (stereo partly specified),,,53.3% [at 9.25 µM],61.7% [at 9.25 µM]
Clc1ccc2c(c1)N=C(N1CCNCC1)c1ccccc1N2,20.6 µM (active),20.6 µM (active),,
C/C=C1\[C@H](O[C@@H]2O[C@H](CO)[C@@H](O)[C@H](O)[C@H]2O)OC=C(C(=O)OC)[C@H]1CC(=O)OC,inactive,inactive,,
CC(=O)OC1(C)CC(O)C2(O)C=COC(OC3OC(CO)C(O)C(O)C3O)C12 (stereo unspecified),inactive,inactive,,
C[C@@H]1CC[C@]2(C(=O)O)CC[C@]3(C)C(=CCC4[C@]5(C)C(CC[C@]43C)C(C)(C)[C@@H](O)[C@H](O)[C@@H]5O)C2[C@]1(C)O (stereo partly specified),inactive,inactive,,

Structure (SMILES),Potency [1],Potency [2],viability (% of control) [1],"viability, % of control [2]"
CC(C)(O)c1ccc2c(c1)C(=O)C[C@H]1[C@](C)(C(=O)O)CCC[C@]21C,inactive,inactive,,
COc1cc(C)c(C(=O)NC2C(C)OC(OC3CCC(C)C4C3C=C(C)C3/C(C)=C\CC/C(C)=C/C5(C)C=C(C(=O)O)C(C)CC56OC(=O)/C(=C(\O)C34C)C6=O)C(O)C2(C)O)c(O)c1 (stereo unspecified),,,82.6% [at 9.25 µM],77% [at 9.25 µM]
CCCC(NC(=O)/C(C#N)=C/c1cccc(Br)n1)c1ccccc1 (stereo unspecified),13 µM (active),9.2 µM (active),,
C=C1C(=O)O[C@@H]2[C@H]1[C@H](O)C[C@]1(C)[C@@H](O)CC=C(C)[C@@H]21,9.2 µM (active),4.11 µM (active),,
CC(C)Oc1ccc(C(=O)NC(CNC(=O)CN(C)C)Cc2ccc(-c3cn4cccc(C(C)O)c4n3)cc2)cc1Cl (stereo unspecified),0.13 µM (active),0.082 µM (active),,
C[C@@H]1O[C@@H](O[C@@H]2[C@@H](O)[C@H](O[C@H]3CC[C@@]4(C)C(CC[C@]5(C)C4CC=C4[C@@H]6CC(C)(C)CC[C@]6(C(=O)O[C@@H]6O[C@H](CO)[C@@H](O)[C@H](O)[C@H]6O)CC[C@]45C)C3(C)C)O[C@H](C(=O)O)[C@H]2O)[C@H](O)[C@H](O)[C@H]1O (stereo partly specified),,,80.6% [at 9.25 µM],81.8% [at 9.25 µM]
O=C(Nc1nc2ccc([N+](=O)[O-])cc2s1)C1CCCCC1,20.6 µM (active),18.4 µM (active),,
C/C=C(\C)C(=O)OC[C@H]1O[C@@H](O[C@H]2[C@@H](O[C@H]3O[C@H](COC(=O)/C(C)=C/C)[C@@H](O)[C@H](O)[C@H]3O[C@@H]3O[C@H](COC(=O)/C(C)=C/C)[C@@H](O)[C@H](OC(=O)/C(C)=C/C)[C@H]3O)O[C@H](COC(=O)/C(C)=C/C)[C@@H](O)[C@@H]2O)[C@H](O)[C@@H](O)[C@@H]1O,,,68.7% [at 9.25 µM],65.9% [at 9.25 µM]
CC(C)(O)c1ccc2c(c1)C(O)CC1C(C)(C(=O)O)CCCC21C (stereo unspecified),inactive,inactive,,
O=C(O)CCc1cccc(O[C@@H]2O[C@H](CO)[C@@H](O)[C@H](O)[C@H]2O)c1O,inactive,inactive,,
O=C(C1=CCN2c3c(cccc31)OC[C@H]2CN1CCOCC1)c1cccc2ccccc12,14.6 µM (active),18.4 µM (active),,
COc1ccc(C(=O)CC(=O)O)c2c1C=CC(C)(C)O2,inactive,inactive,,
CC(C)(O)C(O)C(=O)OCc1ccc(O[C@@H]2O[C@H](CO)[C@@H](O)[C@H](O)[C@H]2O)cc1 (stereo partly specified),inactive,inactive,,
Cn1sc(=O)n(Cc2ccccc2)c1=O,2.59 µM (active),2.91 µM (active),,
COc1cc(O)cc(OC2OC(CO)C(O)C(O)C2O)c1 (stereo unspecified),inactive,inactive,,
CC(C)NC[C@H](O)COc1ccc(CCOCC2CC2)cc1,inactive,inactive,,
CC1=C(C)C(=O)OC(C(C)(O)C2CCC3C4CC=C5CC(OC6OC(COC7OC(CO)C(O)C(O)C7O)C(O)C(O)C6O)CC(O)C5(C)C4CCC32C)C1 (stereo unspecified),inactive,inactive,,
CC[C@H](C)[C@@H]([C@@H](CC(=O)N1CCC[C@H]1[C@H](OC)[C@@H](C)C(=O)N[C@@H](Cc1ccccc1)c1nccs1)OC)N(C)C(=O)[C@@H](NC(=O)[C@H](C(C)C)N(C)C)C(C)C,inactive,inactive,,
C[C@@H]1C(=O)O[C@H]2[C@@H](O)C34[C@H]5C[C@@H](C(C)(C)C)C36[C@@H](OC(=O)[C@@H]6O)O[C@@]4(C(=O)O5)[C@@]12O (stereo partly specified),inactive,inactive,,
CC(C)C1NC(=O)C2CCCN2C1=O (stereo unspecified),inactive,inactive,,
Cc1ncc(Cl)cc1NCc1ccc(C(=O)NC(CC2CCCC2)C(=O)NC2CC2)s1 (stereo unspecified),20.6 µM (active),18.6 µM (active),,
CC1C(=O)OCC2=CCN3CCC(OC(=O)C(C)(O)C1(C)O)C23 (stereo unspecified),inactive,inactive,,
Cc1cc(O)cc(Oc2cc(C)c(C(=O)O)c(O)c2)c1,inactive,inactive,,
CC(O)CCC1C(CO[C@@H]2O[C@H](CO)[C@@H](O)[C@H](O)[C@H]2O)CC(O)CC1(C)C (stereo partly specified),inactive,inactive,,
C=C1C(=O)OC2/C=C(/C)C3=CC(=O)C(C)(CC(OC(=O)/C(C)=C/COC(C)=O)C12)O3 (stereo unspecified),0.893 µM (active),0.796 µM (active),,
CC1(C)CC[C@]2(C(=O)O[C@@H]3O[C@H](CO)[C@@H](O)[C@H](O)[C@H]3O)CC[C@]3(C)C(=CCC4[C@@]5(C)CC[C@H](O[C@@H]6O[C@H](C(=O)O)[C@@H](O)[C@H](O)[C@H]6O)C(C)(C)C5CC[C@]43C)C2C1 (stereo partly specified),,,91.3% [at 9.25 µM],98% [at 9.25 µM]
